# Values joined by “and” are separate entries in the source; they are usually repeats but may differ in a detail not shown here. Equal entries are not always repeated. About 83,000 compounds went through this panel and 20% of them were active in at least one assay; those are over-represented in the sample as a whole.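 Growth was measured after 48 h exposure to one concentration of compound in 96-well plates. Values under 10 count as active.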 Active and inactive are the calls of the source.
# System: MDA-MB-468 breast
# Test: NCI-60 one-dose screen, 48 h (100 = growth as untreated, 0 = no growth, -100 = all killed)
# Conditions: 10 µM unless noted
row,SMILES,growth
1,Cc1c(O)cc(-c2cnc(N/N=C/c3ccccc3)s2)c(O)c1C,61.6% (inactive)
2,COc1ccc(/C=C2\CCCC3C2=Nc2ccccc2NC3c2ccc(OC)cc2)cc1 (stereo not given),43.6% (inactive)
3,O=C(CCCSc1nc(-c2ccc(Cl)cc2)cc(-c2ccc(Cl)cc2)n1)NO,-49.5% (active)
4,C=CCc1c(O)c(C(=O)/C=C/c2ccccc2)c(OC)c2ccoc12,6.58% (active)
5,Cc1c(N2CCCCC2)[nH]c2ccccc12,121% (inactive)
6,CC(=O)OCC1OC(OC(C)=O)C(OC(C)=O)C(OC(C)=O)C1OC(C)=O (stereo not given),95.5% (inactive) and 108% (inactive)
7,COc1cc(Cl)c(C)cc1NC(=O)c1cc2ccccc2cc1O,-8.5% (active)
8,O=C(O)c1cn(C2CC2)c2cc(N3CCN(C(=O)C[n+]4ccccc4)CC3)c(F)cc2c1=O,107% (inactive)
9,COc1ccc2nccc(/C=C/c3ccnc4ccc(OC)cc34)c2c1,110% (inactive)
10,O=C1C=C(OCC=C(Cl)Cl)C(=O)c2ccccc21,41.5% (inactive)
11,Oc1ccccc1/C=N/N=C/c1c(O)ccc2ccccc12,83.4% (inactive)
12,CCCSc1nc(Nc2ccc(/C(C)=N\NC(N)=S)cc2)c(C#N)c(-c2ccc(OC)cc2)n1,93.1% (inactive)
13,C=C[C@]1(C)C=C2C(=O)[C@@]3(O)OC[C@@]4(CCCC(C)(C)C43O)C2(O)C(O)C1 (stereo not given in full),-18.7% (active)
14,c1ccc(-c2nc(Nc3ccc(-c4nc5ccccc5[nH]4)cc3)nc(N3CCOCC3)n2)cc1,-62.7% (active)
15,Cc1[nH]nc2c(=S)[nH]c(=O)[nH]c12,101% (inactive)
16,Cc1onc(-c2c(F)cccc2Cl)c1-c1ncc(-c2ccc(Cl)cc2)o1,66.2% (inactive) and 23.7% (inactive)
17,CO[C@H]1/C=C/O[C@@]2(C)Oc3c(C)c(O)c4c(O)c(c(/C=N/N5C(C)CN(Cc6ccccc6)CC5C)c(O)c4c3C2=O)NC(=O)/C(C)=C\C=C\[C@H](C)[C@H](O)[C@@H](C)[C@@H](O)[C@@H](C)[C@H](OC(C)=O)[C@@H]1C (stereo not given in full),65.1% (inactive)
18,OC(c1cc2cc(Cl)ccc2c2cc(C(F)(F)F)ccc12)C1CCCCN1 (stereo not given),-82.2% (active)
19,COc1cc2c3c(cccc3c1)C(=O)N(CCN1CCCC1)C2=O,-3.53% (active)
20,NC(=O)C1(N2CCCCC2)CCN(CCCC(=O)c2ccc(F)cc2)CC1,-10.6% (active)

row,SMILES,growth
1,CCOC(=O)C#Cc1c(C(=O)OCC)nnn1[C@@H]1O[C@H](COC)[C@@H](OC)[C@H]1OC,-20.5% (active)
2,NS(=O)(=O)c1ccc(Nc2nc(Nc3ccccc3)nc(-n3nc(-c4ccccc4)cc3-c3ccccc3)n2)cc1,11.7% (inactive)
3,Nc1c(C(=O)Nc2cccc(C(F)(F)F)c2)sc2nc3c(cc12)C(O)CCC3 (stereo not given),22.4% (inactive)
4,COc1ccc(/C=C2\CCCC3=C2NC(N)=NC3c2ccc(OC)cc2)cc1 (stereo not given),-5.61% (active)
5,COc1cc(-c2cc(/C=C/C(=O)c3ccc(N)cc3)[nH]n2)cc(OC)c1OC,-47.7% (active)
6,Nc1nc(N)c2c(n1)NC(c1sc(Cl)nc1Cl)CC(c1ccccc1)=N2 (stereo not given),-2.14% (active)
7,COc1cc2c(cc1OC)C(=O)C(CC1CCN(C(=O)Nc3ccc(C)cc3)CC1)C2 (stereo not given),93.1% (inactive)
8,COc1ccc2[nH]c(-c3ccccc3)c(C=C(C#N)C#N)c2c1,-4.84% (active)
9,Cc1ccc2c(c1)c(-c1nc(-c3c[nH]c4ncccc34)cs1)cn2C,-2.68% (active)
10,CC(/C=C/C=C(\C)[C@H](O)[C@H](C)C(=O)O[C@H]1C[C@H](C)C=C2C=C[C@@]3(C)O[C@@H](O)CC(=O)[C@]3(C)[C@H]21)=C\C=C\C(=O)O,-21.9% (active)
11,C#Cc1nc(C(C)=O)cs1,90.5% (inactive)
12,CCc1ccc(Nc2cc(C)nc3nc(C)nn23)cc1,-87.8% (active)
13,CN(C)CCCNC1=C(Cl)C(=O)c2ccccc2C1=O,-8.11% (active) and -54.1% (active)
14,CN(C)CCn1cc(-c2ccc3c(Nc4ccc(CC(=O)Nc5cccc(F)c5)cc4)ncnc3c2)cn1,-82.9% [30 µM] (active)
15,CCC(C)(C)c1ccc(OCCCCCCN2CCNCC2)cc1,-9.22% (active)
16,CS(=O)(=O)Nc1cccc(-c2cc(-c3ccccc3Cl)c(C#N)c(N)n2)c1,-9.46% (active)
17,COc1ccccc1/C=C1\Oc2ccc(O)c(O)c2C1=O,101% (inactive)
18,Cc1ccc(=O)n(-c2ccc(Br)cc2F)c1,102% (inactive)
19,Oc1ccccc1-c1nnc(COc2ccc(Cl)cc2Cl)o1,58.7% (inactive)
20,CCCC(=O)NC(c1cccnc1)c1ccc2c(C)ccnc2c1O (stereo not given),-2% (active)
